Reference: the supplement of paper PMC13380429
Values without a mark were called inactive.

Tested on: Vero E6 infected with SARS-CoV-2
Assay: inhibition of SARS-CoV-2 cytopathic effect; higher = more antiviral protection, active = above 15
Conditions: 48 h

SMILES | inhibition of SARS-CoV-2 cytopathic effect (1 nM) [%] | inhibition of SARS-CoV-2 cytopathic effect (8.33 nM) [%] | inhibition of SARS-CoV-2 cytopathic effect (100 nM) [%] | inhibition of SARS-CoV-2 cytopathic effect (833.33 nM) [%] | inhibition of SARS-CoV-2 cytopathic effect (10000 nM)
COc1ccc(-c2cc(=O)c3c(OC)c(OC)c(OC)c(OC)c3o2)cc1 [tangeritin] | 2.13 | 0.56 | -0.23 | 0.3 | -0.52%
Cc1c[nH]c2ncnc(N3CCC(CN)(C(=O)Nc4cccc(OC(=O)N(C)C)c4)CC3)c12 | -0.02 | -1.69 | 4.07 | -0.25 | 5.79%
CC(C)N(CCCNC(=O)Nc1ccc(C(C)(C)C)cc1)C[C@H]1O[C@@H](n2cc(Br)c3c(N)ncnc32)[C@H](O)[C@@H]1O | 0.32 | 9.52 | -1.5 | -1.25 | 0.03%
COc1ccc(NS(=O)(=O)c2sc3ccc(Cl)cc3c2C)cc1N1CCNCC1 | 0.93 | 3.35 | 0.86 | 3.23 | -3.32%
O=C(O)c1cccc(-c2noc(-c3ccccc3F)n2)c1 [ataluren] | -0.23 | 0.96 | 0.68 | 2.99 | 2.92%
Cc1cccc(Cc2c[nH]cn2)c1C [detomidine] | -2.36 | -0.01 | 1.67 | -2.3 | 2.25%
O=C(O)c1ccc2[nH]cc(CCCCN3CC=C(c4ccccc4)CC3)c2c1 [carmoxirole] | 1.76 | 1.65 | -1.21 | 0.28 | 0.69%
O=C(/C=C/c1cccc(S(=O)(=O)Nc2ccccc2)c1)NO [belinostat] | -1.11 | 0.41 | -1.26 | -13.7 | -27.1%
Cc1cc(C)c(CNC(=O)c2cc(-c3ccc(N4CCN(C)CC4)nc3)cc3c2c(C)cn3C(C)C)c(=O)[nH]1 | -3.53 | -2.54 | -3.49 | -2.29 | -3.02%
CC[N+](C)(CC)CC(=O)Nc1c(C)cccc1C [N-methyllidocaine-iodide] | 1.32 | 2.44 | 0.64 | 1.63 | 1.7%
Cn1cc([S+](C)[O-])c(=O)c2ccc(F)cc21 (stereo not given) [flosequinan] | -1.94 | -0.91 | 0.34 | 2.01 | 0.19%
C[N+]1(CCCCC[N+]2(C)CCCC2)CCCC1 [pentolinium] | 2.83 | 4.75 | 5.22 | 4.57 | 0.64%
CCC(C)(CN(C)C)OC(=O)c1ccccc1 (stereo not given) [amyleine] | -1.14 | 0.02 | -0.24 | -8.42 | -0.23%
CC(C)N[C@H]1CCn2c(=O)[nH]c3cccc(c32)[C@@H]1O [zilpaterol] | 0.575 | -0.6 | -1.14 | -1.59 | -2.51%
O=C1NC(=O)C(c2ccccc2)(c2ccccc2)N1 [phenytoin] | -2.48 | 0.49 | -0.76 | -0.84 | 0.37%
COc1cc2c(c(OC)c1OC)-c1c(cc3c(c1OC)OCO3)C[C@H](C)[C@@](C)(O)C2 [schisandrol-B] | 3.78 | 3.17 | 2.65 | 2.33 | 1.68%
Cc1cccc(N(C)C(=S)Oc2ccc3ccccc3c2)c1 [tolnaftate] | -0.91 | 0.08 | -1.72 | 1.03 | 3.31%
CC(=O)OC[C@H]1O[C@@](COC(C)=O)(O[C@H]2O[C@H](COC(C)=O)[C@@H](OC(C)=O)[C@H](OC(C)=O)[C@H]2OC(C)=O)[C@@H](OC(C)=O)[C@@H]1OC(C)=O [sucrose-octaacetate] | 0.66 | 1.07 | -1.24 | -0.47 | -0.86%
CC1(C)OC2(C)C(O)CC1CC2O (stereo not given) [epomediol] | 7.71 | 1.77 | 4.4 | 1.92 | 3.17%
COc1c(O)cc2c(c1O)[C@@H]1O[C@H](CO)[C@@H](O)[C@H](O)[C@H]1OC2=O [bergenin] | -3.29 | -2.26 | -0.14 | 0.39 | -1.22%

SMILES | inhibition of SARS-CoV-2 cytopathic effect (1 nM) [%] | inhibition of SARS-CoV-2 cytopathic effect (8.33 nM) [%] | inhibition of SARS-CoV-2 cytopathic effect (100 nM) [%] | inhibition of SARS-CoV-2 cytopathic effect (833.33 nM) [%] | inhibition of SARS-CoV-2 cytopathic effect (10000 nM)
C1CCC(NC2CCCCC2)CC1 [dicyclohexylamine] | 2.51 | 6.58 | 13.2 | 0.43 | -2.8%
O=C(O)c1cccnc1Nc1cccc(C(F)(F)F)c1 [niflumic-acid] | 1.14 | 2.42 | -0.03 | 1.51 | 1.54%
CC(=O)N1CCN(c2ccc(OC[C@@H]3CO[C@@](Cn4ccnc4)(c4ccc(Cl)cc4Cl)O3)cc2)CC1 (racemic) [ketoconazole] | -0.87 | -0.69 | -1.88 | 0.35 | 1.61%
CC(C)[C@@H](CN1CC[C@@](C)(c2cccc(O)c2)[C@@H](C)C1)NC(=O)[C@H]1Cc2ccc(O)cc2CN1 | -0.76 | 1.45 | -1.62 | -1.16 | -4.59%
CC1(C)CCC2=C(O1)c1ccccc1C(=O)C2=O [beta-lapachone] | -0.31 | 0.37 | -2.74 | -1.46 | 10.9%
NC(=O)c1cccc(N)c1 [3-amino-benzamide] | -2.7 | -0.97 | -0.7 | -1.13 | 0.61%
Cc1nc(Nc2cnn(C3CCNCC3)c2)nc2c1N(C)C(=O)c1cc3ccccc3cc1N2C | 2.64 | -1.33 | -2.15 | 1.63 | 48.4% (active)
Cc1cccc2c1CC[C@H](CN1CCC(c3c(Cl)cccc3Cl)CC1)C[C@@H]2O | -2.92 | 0.72 | 4.25 | 1.11 | -8.51%
Cc1cc(N2CCOCC2)cc2[nH]c(-c3c(NC[C@@H](O)c4cccc(Cl)c4)cc[nH]c3=O)nc12 | -1.74 | -0.03 | -2.39 | -2.43 | -13.9%
COc1ccc(CCC(=O)Nc2nc3ccc(Cl)cc3s2)cc1OC | -2.56 | -3.14 | -2.66 | 0.12 | 0.38%
CCOC(=O)[C@H](CCc1ccccc1)N[C@H]1CCc2ccccc2N(CC(=O)O)C1=O [benazepril] | 2.45 | 4.14 | 3.52 | -1.12 | 1.56%
CNC(=O)CN1CCC(Oc2cc3c(Nc4cccc(Cl)c4F)ncnc3cc2OC)CC1 | -0.01 | 0.66 | -6.91 | -7.8 | -13.6%
CC(C)(C)N1CCC(c2ccccc2)(c2ccccc2)CC1 [budipine] | 0.7 | 3.31 | 2.48 | -0.28 | 1.72%
O=C(c1c(F)ccc(NS(=O)(=O)N2CC[C@@H](F)C2)c1F)c1c[nH]c2ncc(-c3cnc(C4CC4)nc3)cc12 | 3.26 | -1.73 | -2.71 | -1.89 | -5.07%
COc1cc(Nc2c(C#N)cnc3cc(OCCCN4CCN(C)CC4)c(OC)cc23)c(Cl)cc1Cl [bosutinib] | 0.33 | -1.8 | -1.97 | -8.27 | -7.97%
Cc1cc(C)c(N)c(C#Cc2cccc(F)c2)n1 | 1.69 | -1.37 | 0.6 | 3.1 | 1.98%
Cc1[nH]c2ccc(Cl)cc2c1C1=CCNCC1 | 0.44 | 2.01 | -0.51 | 1.48 | 10.1%
C[N+](C)(C)CC(=O)O [betaine] | -1.71 | -0.6 | 0.16 | 1.31 | -1.65%
Nc1ccn([C@@H]2O[C@H](CO)[C@@H](O)C2(F)F)c(=O)n1 [gemcitabine] | 1.67 | 2.4 | -0.88 | -3.94 | 3.81%
Cc1ccc(-c2csc3ncnc(SCCC(=O)O)c23)cc1 | -0.23 | 6.66 | -1.26 | 1.22 | 1.11%
